Source: PubChem BioAssay (ICCB-Longwood Screening Facility, Harvard Medical School)
This excerpt belongs to a sample that is enriched for hits.
CapD inh – CapD enzyme inhibition | z-score (test concentration not listed) | AID 492967 | 0.23% of 140,000 active | purified CapD enzyme, fluorescence intensity read-out; active compounds read low; in the data active means z-score mostly below about -2.9, no sharp cut-off; inactive means mostly above about -1.9
The depositor's hits bear a star.

SMILES | CapD inh
CC(C)N(C(=O)c1cc(C(=O)c2ccccc2)c[nH]1)C(C)C | -0.36
COc1ccccc1C(=O)N(C(C)C)C(C)C | -0.03
CCOC(=O)c1cnc(=S)[nH]c1N | -0.74
CCc1[nH]c(=O)c(C#N)c2c1CCCC2 | 42
COc1ccc(N=Cc2c(O)[nH]c(=S)[nH]c2=O)cc1 | 0.11
Nc1nc(NCc2cccnc2)n[nH]1 | -0.43
C[n+]1c(COc2ccccc2O)sc2ccccc21 | -0.5
C[n+]1c(/C=C/Nc2ccccc2)sc2ccccc21 | -4.4*
Cc1c(C(=O)N(C)Cc2ccccc2)sc2nc3n(c(=O)c12)CCCC3 | -0.38
COc1ccc(C2CC(=O)C3=C(C2)Nc2ccccc2NC3c2ccc(Cl)c([N+](=O)[O-])c2)cc1 (centres undefined) | -1.5
CCCCCCC#CCOC(=O)NCCc1c[nH]c2ccc(OC)cc12 | 0.005
O=C(O)CCC(=O)Nc1nccc2cccnc12 | 5.3
COc1cccc(NC(N)=S)c1 | 0.13
Cn1cncc1S(=O)(=O)/C(C#N)=N/Nc1ccc(OC(F)(F)F)cc1 | -2.7
CC(C)C(=O)N(c1ccc2oc(=O)sc2c1)S(=O)(=O)c1cccs1 | -3
CC(=O)Oc1cncc(C(=O)O)c1 | -0.68
CCOc1cc(Br)c(Br)c(/C=C2\SC(=S)N(CC(=O)O)C2=O)c1O | -3.8*
COc1cc2c(cc1OC)C(c1cccnc1)N(C(C)=O)CC2 (centres undefined) | 0.66
CC1CCN(c2cc(N(C)CCO)c([N+](=O)[O-])c3nonc23)CC1 | -2.9
CN1C(=O)C(=Cc2ccc(-c3cccc(C(=O)O)c3)o2)C(=O)N(C)C1=S | -0.73
N#C/C(=C\c1cccc(O)c1)C(=O)O | -1.1
CCN1CCN(C(c2cccs2)C(C)NC(=O)Cc2cccs2)CC1 (centres undefined) | 0.17
COc1cc(OC)c(NC(=O)Cn2ncc3c2-c2cc(C)ccc2OC3)cc1Cl | -0.69
CC(C)(CNC(=O)c1c(Cl)cccc1Cl)SCc1ccc(F)cc1 | 0.05
CC1CCN(C(=O)C2C3C=CC(C3)C2C(=O)O)CC1 (centres undefined) | -2
SMILES | CapD inh
O=C1NC(=S)S/C1=C\C=C\c1ccccc1 | -4*
COc1cccc(/C=C2/CCC/C(=C\c3cccc(OC)c3OC)C2=O)c1OC | 0.33
CCC(C)(C)NC(=O)c1ccc(S(=O)(=O)N2CCCC2)cc1 | -0.89
CCOC(=O)c1c(NC(=O)c2ccc(Cl)cc2)sc(C(=O)Nc2ccccc2OCC)c1C | 0.22
O=c1c2cccnc2nc(SCc2ccccc2F)n1Cc1ccccc1 | 1
Cc1cc(Br)ccc1NC(=O)Cn1cnc2c1c(=O)n(C)c(=O)n2C | -0.08
O=c1oc(-c2ccco2)ns1 | -8.5*
CCOCCSc1nc2c(c(=O)[nH]1)C(C)(C1CCCCC1)Cc1ccccc1-2 (centres undefined) | -0.44
COc1ccc2c(c1)CCC1C2=NN(C(C)=O)C1c1ccccc1F (centres undefined) | 24
COc1ccc(N2C(=O)/C(=C/c3ccc(OCc4ccccc4C#N)c(OC)c3)C(=O)NC2=S)cc1 | -0.2
C=CCN1C(=O)/C(=C\c2cn(CCOc3ccccc3OC)c3ccccc23)SC1=S | -0.6
CC(CCCC(C)(C)O)CC1OCC(C)O1 (centres undefined) | -0.07
CCC(C)NC(=O)COc1ccc(C(C)(C)c2ccccc2)cc1 (centres undefined) | -0.74
CCOC(=O)c1c[nH]c(=S)[nH]1 | 0.14
CCC1CCCCN1C(=O)CSc1ccc(Cl)cc1 (centres undefined) | -0.29
CN(CCO)c1cc(N2CCCCCC2)c2nonc2c1[N+](=O)[O-] | -2.7
O=C1NC(=S)NC(=O)C1=C/C=C/c1ccco1 | -11*
OCCn1c(-c2ccccc2)nc2ccccc21 | 2.4
Cc1ccc(C)n1-c1ccc(SCC(=O)O)cc1 | -3.4
CCOC(=O)n1nc(Cc2ccncc2)c2ccccc2c1=O | -0.57
Cc1cccc(NC(=O)C2CCCCC2)c1C(=O)O | -2*
O=C(O)c1ccc2c(c1)C1C=CCC1C(c1cccc3ccccc13)N2 (centres undefined) | -0.62
O=C1NC(=S)N(c2ccccc2)C(=O)/C1=C\c1ccoc1 | -5.7*
O=C(O)CSc1sc(=S)sc1SCC(=O)O | -5*
Cc1cc2c(n1-c1ccc(C(=O)O)cc1)CCCC2 | -7.5*
SMILES | CapD inh
COc1ccc(C2C(C(=O)/C=C/c3ccccc3)=C(O)C(=O)N2CCO)cc1 (centres undefined) | -3.9*
CCCn1c(=O)c(C(=O)Nc2ccc(C)cc2Br)c(O)c2ccccc21 | 0.92
Nc1ccccc1/C=C1\C(=O)Nc2ccccc21 | -1.5
COc1ccc(CN2C(=O)NC(=O)/C(=C\c3ccc(OC)cc3OC)C2=O)cc1 | 0.48
O=C(CS(=O)(=O)c1cn(Cc2ccccc2Cl)c2ccccc12)N1CCCCC1 | 0.045
COC(=O)CCN1C(=O)/C(=C\c2ccc(O)c(OC)c2)SC1=S | -0.13
CCc1ccc(NC(=O)C2COc3ccccc3O2)cc1 (centres undefined) | -0.2
Cc1csc(N)c1-c1nc2ccccc2s1 | 2.9
N#Cc1ccc(S(=O)(=O)NCC2(O)CCCCC2)cc1 | -1.1
C=CCNC(=O)C(C)(C)Oc1ccc(Cl)cc1 | 0.11
Cc1cc(=O)oc(C)c1C(=O)NCCCN1CCN(c2ccc(F)cc2)CC1 | -0.7
CCc1ccc2c(c1)S(=O)(=O)C(C(F)(F)F)CO2 (centres undefined) | -6.6*
COc1ccc2cc(C(=O)Nc3ccc(OC)c(OC)c3)c(=Nc3ccc(C(=O)O)cc3)oc2c1 | -3.4*
COc1ccc(-n2c(=O)cc(N3CCCC3)[nH]c2=O)cc1 | -1.4
O=C(O)c1ccc(C2Nc3ccccc3C3C=CCC32)cc1 (centres undefined) | -7.9*
COc1cccc(OCC(=O)Nc2cccc(C(=O)O)c2C)c1 | 0.51
COc1ccc(-c2[nH]ncc2CN2CCC(O)(c3ccc(Cl)cc3)CC2)cc1 | -0.2
CCn1c2ccccc2c2cc(CN3CCN(C(=O)CCCCNC(=O)OC(C)(C)C)CC3)ccc21 | 8.2
Oc1c(C(c2ccccn2)N2CCCCC2)ccc2cccnc12 (centres undefined) | -3.8
Cc1cc(C(F)(F)F)n[nH]1 | 0.7
CC1SC(=S)NN1c1ccccc1 (centres undefined) | -1.6
COc1cccc(NC(=S)/N=C(\N)Nc2nc(C)c3ccccc3n2)c1 | -5.9*
CC(C)(CC(=O)N1CCN(c2ncccc2C(F)(F)F)CC1)Sc1ccc(Cl)cc1 | 0.71
COC(=O)C1Sc2[nH]c(=O)sc2C(c2ccc(Cl)cc2)C1C(=O)OC (centres undefined) | 0.1
CC1CN(c2cc(=O)n(-c3ccc(Cl)cc3)c(=O)[nH]2)CC(C)O1 (centres undefined) | -4.1*
SMILES | CapD inh
CC1C/C(=C\C=C\N(C)C)C(=O)/C(=C/C=C/N(C)C)C1 (centres undefined) | -2.5
N#Cc1c(-c2ccccc2)[nH]c(=S)[nH]c1=O | -6.1*
O=C1Cc2ccccc2C(=O)N1Cc1ccc2c(c1)OCO2 | -0.42
COc1ccc(-c2csc(NC(=O)c3ccc(C#N)cc3)n2)cc1 | -0.42
Cc1ccc(N=NN(C)C)cc1 | -1
N#C/C(=C/c1ccc(-c2cccc(C(F)(F)F)c2)o1)c1ccc(C(=O)O)cc1 | -2
Cc1ccccc1Nc1c(-c2ccc(O)cc2)nc2sccn12 | -0.26
CCC(=O)Nc1ncnc2sc3c(c12)CCCC3 | -0.07
O=C(OCC(F)F)N1CCN(C(c2ccccc2)c2ccc(Cl)cc2)CC1 (centres undefined) | -1.2
CCOC(=O)C(Cc1ccccc1)C(=O)Nc1cc(N(C)C)ccc1C (centres undefined) | 0.45
COc1ccc(C(O)(C(=O)NN(c2ccccc2)c2ccccc2)c2ccc(OC)cc2)cc1 | -0.05
